# This is a sample that favours compounds with a hit; in the whole collection about 5.5% have one here.
# ELG1 repair inh = qHTS screen for small molecules that inhibit ELG1-dependent DNA repair in human embryonic kidney (HEK293T) cells expressing luciferase-tagged ELG1; HEK293T ELG1-luciferase reporter, luminescence, 16 h; DNA damage induced by 5-fluorouridine; Potency, µM (doses to about 46.1 µM), inactives show top-dose activity change, negative = inhibition, actives largely listed as inhibitors; hit rate 2.3% among 330,000; further: potency means the concentration at half of the fitted maximal effect; nearly all actives have a fitted effect of over 55% in size
#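 Quantitative HTS, concentration-response format. 2,000 cells/well co-treated with 5-fluorouridine and compound, 16 hr in 5% CO2 at 37 °C; ONE-Glo luminescence read after 30 min.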
# Giardia killer = Small Molecules that selectively kill Giardia lamblia: qHTS; hit rate 0.15% among 340,000; Giardia lamblia trophozoite viability; activity change, % at 7.66 µM, hits read low; in the data active means activity change below about -80%; inconclusive means between about -30% and that limit;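 further: parasites exposed to compound for two days anaerobically before the ATP read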
#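 Giardia trophozoites, 100 cells per well, were exposed to compounds for 48 hrs at 37 deg C under anaerobic conditions; viability was then read as ATP content by bioluminescence after 15-30 min at room temperature.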
# Coupling enz = qHTS Assay for Inhibitors of Fructose-1,6-bisphosphate Aldolase from Giardia Lamblia: Coupling assay counterscreen; coupling enzyme system counterscreen, AmpLite Red fluorescence; activity change, negative = inhibition, % at 58.2 µM, hits read low; hit rate 0.67% among 290,000; AID 2472, 2010; in the data active means activity change below about -30%
#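 Counterscreen lacking aldolase: glyceraldehyde-3-phosphate coupling-enzyme reagent preincubated 10 min at RT with compound (at 57.5 uM final), then substrate/coupling system with AmpLite Red added; fluorescence read at 525/598 nm after 20 min RT.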
# Sfp PPTase inh = qHTS Assay for Inhibitors of Bacillus subtilis Sfp phosphopantetheinyl transferase (PPTase); 4'-phosphopantetheinyl transferase ffp (Bacillus subtilis), Q9F4F7; Biochemical Sfp PPTase activity, qHTS; Potency, µM, for inactives: largest response in the series, negative = inhibition, actives largely listed as inhibitors; hit rate 3.5% among 310,000; AID 1490, 2009;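 further: the enzyme is Sfp with the accession as filed and its product quenches rhodamine fluorescence; potency means the concentration at half of the fitted maximal effect; 0% = enzyme reaction without inhibitor and -100% = no enzyme wells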
#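 With Hepes-Na pH 7.6 buffer containing 10 mM MgCl2, Sfp (15 nM) modified BHQ-2-YbbR (12.5 uM) using rhodamine-CoA (5 uM). Two reads 30 minutes apart at 525/598 nm yielded each well's rate.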
# Sfp inh conf = Confirmation qHTS Assay for Inhibitors of Bacillus subtilis Sfp phosphopantetheinyl transferase (PPTase) | AID 2701, 2010 | Sfp PPTase enzymatic assay, qHTS titration | hit rate 79% among 380 | shares compounds with Sfp PPTase inh | Potency, µM (titrated, usually from 114 µM), for the others: at the top dose activity change, negative = inhibition, hits mostly inhibitors;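 further: potency means the concentration at half of the fitted maximal effect; plate controls were uninhibited Sfp reaction for no effect and no enzyme control for full effect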
# Target sequence (Q9F4F7 whole entry, looked up): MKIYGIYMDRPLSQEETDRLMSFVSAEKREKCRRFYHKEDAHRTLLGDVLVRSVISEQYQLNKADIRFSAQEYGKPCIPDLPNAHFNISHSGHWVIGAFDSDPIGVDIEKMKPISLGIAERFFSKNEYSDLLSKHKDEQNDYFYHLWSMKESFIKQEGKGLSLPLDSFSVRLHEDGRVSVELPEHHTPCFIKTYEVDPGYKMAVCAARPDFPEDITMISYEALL
# Sfp gel assay = Gel-Based Assay for Inhibitors of Bacillus subtilis Sfp phosphopantetheinyl transferase (PPTase) | shares compounds with Sfp PPTase inh | purified Sfp, gel-based phosphopantetheinylation read-out | Potency, µM, most hits filed as inhibitors | hit rate 20% among 210 | AID 2707, 2010;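 active means potency below 100 µM; inconclusive means dose-dependent response but potency above 100 µM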;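 further: band intensities scaled against SCH202676 control wells before curve fitting; potency is an IC50 for inhibitors of Sfp transfer activity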
# Starred values were filed as active, the others as inactive; i = inactive; ? = inconclusive; / = not tested or not shown; ! = not active in a repeat. Unless noted, the call rests on the fitted dose curve; in most records, active means well fitted curve in the direction sought with a large enough effect; inconclusive means small, poorly fitted or top-dose-only effect, or another doubt; inactive means no such curve, though single readings can be large; an effect the other way counts as inactive or inconclusive. Unless noted, on the % scale 0 is the no-effect control and ±100 the full control effect.
SMILES,ELG1 repair inh,Giardia killer,Coupling enz,Sfp PPTase inh,Sfp inh conf,others
CCc1ccc2c(c1)C(c1ccncc1)=NNC(c1ccccc1)=N2,?,8,0,-3%,/,
CN(Cc1ccccc1)C(=O)c1ccc(NC(=O)Cc2ccc(NC(=O)C3CCCN(S(=O)(=O)c4cccc([N+](=O)[O-])c4)C3)cc2)cc1 (configuration not stated),/,0,/,/,/,
CCN(CC)c1ccc(NC(=O)COC(=O)CSc2ccc(Br)cc2C)cc1,9%,18,-1,3.5µM*,?,Sfp gel assay=?
NC(=O)c1c(NC(=O)c2ccccc2)sc2c1CCC2,?,5,0,-3%,/,
O=C(NC(Cc1cc(=O)[nH]c2ccccc12)C(=O)O)c1ccc(Cl)cc1 (configuration not stated),/,/,0,29%,/,
Cc1ccc(NC(=S)NC(=O)Cc2ccccc2)c(O)c1,23%,1,0,7%,/,
COC(=O)N1C2CC(=O)O[C@@H]3c4cc5c(cc4[C@]1(C)[C@@]3(Br)c1ccccc12)OCO5,/,/,0,?,/,
CCOC(=O)Nc1ccc(NCc2ccc(F)cc2)nc1N,-2%,4,/,35µM*,15µM*,
CN(C)C=Nc1ccccc1C1C=NNC1=O (configuration not stated),7%,/,-2,18µM*,9%,
CC(C)C(=O)N1CCC(c2nc(-c3ccc(S(=O)(=O)N4CCN(C)CC4)cc3)no2)CC1,-8%,10,3,10%,/,
O=C(NCC(=O)N1CCN(c2ccccc2O)CC1)c1cccs1,?,13,/,/,/,
COc1ccccc1-n1cnnc1SCC(=O)Nc1cc(C(C)(C)C)nn1-c1ccccc1,?,17,-4,10%,/,
Cc1ccccc1NC(=O)CSc1nnc(-c2ccco2)c(-c2ccco2)n1,-14%,7,2,10µM*,6.6µM*,
CCOc1ccc(-c2nc(CSCC(=O)NC3CC3)c(C)o2)cc1,14%,6,/,12%,/,
Cc1sc(NC(=O)C2CCCCC2C(=O)O)c(C(N)=O)c1-c1ccccc1 (configuration not stated),?,-28,9,2%,/,
Cc1ccc(C2(C)NC(=O)N(CC(=O)N(C)CC(=O)Nc3cccc4ccccc34)C2=O)cc1 (configuration not stated),-2%,-3,/,/,/,
O=C(Nc1nnc(COc2ccc(Cl)cc2)s1)c1cccs1,14%,-14,0,14µM*,24µM*,
CNc1ccccc1C(C)(C)c1cc(-c2ccco2)n[nH]1,-10%,3,-16,56µM*,24µM*,Sfp gel assay=i
O=C(Nc1nnc(COc2ccc(Cl)cc2)s1)c1ccco1,7%,-1,5,7.1µM*,5.9µM*,
COC(=O)c1cccc(-n2c(CCC(=O)O)ccc2-c2cccs2)c1,18%,-2,9,4µM*,21µM*,Sfp gel assay=?
CCOc1ccc(C(=O)Nc2ccccc2NC(C)=O)cc1OCC,-5%,-11,-2,-2%,/,
CCCCNC(=O)CSc1nc2ccccc2c(=O)n1CCNC(C)=O,0%,14,-1,8%,/,
COc1cccc(C2=CC(c3ccc(N(C)C)cc3)n3nnnc3N2)c1 (configuration not stated),17%,-2,-3,-16%,/,
O=C(/C=C/c1ccc(Br)o1)NCc1ccccc1,20%,41,0,6.3µM*,17µM*,Sfp gel assay=i
Cc1ccc2[nH]c(=O)c(CN(CCCO)S(=O)(=O)c3c(C)ccc4nsnc34)cc2c1,-21%,13,2,12%,/,
SMILES,ELG1 repair inh,Giardia killer,Coupling enz,Sfp PPTase inh,Sfp inh conf,others
COc1ccc(C2/C=C\CN(S(=O)(=O)c3ccc(C)cc3)C(C)C(=O)N2Cc2ccc(F)cc2)cc1 (configuration not stated),/,-3,2,1%,/,
O=C(COC(=O)/C=C/c1ccco1)NCc1ccccc1Cl,?,-17,3,7.9µM*,37µM*,Sfp gel assay=i
Cc1cc2ccccc2n1CCNC(=O)c1ccc(Br)o1,0%,-23,-16,13µM*,24µM*,
CN(C)CCCN1c2ccccc2CCc2ccc(Cl)cc21,-26%,25,-6,56µM*!,?,Sfp gel assay=i
O=C(Nc1cccc([N+](=O)[O-])c1)c1ccc(CSc2ccccc2)cc1,1%,21,-1,9%,/,
CCc1c(C)sc(NC(=O)c2ccoc2C)c1C(N)=O,27%,-10,/,11µM*,8.3µM*,
Cc1ccc(Nc2cc(C)nc(NCc3ccccc3)n2)cc1,-24%,-5,-15,13µM*,30µM*,Sfp gel assay=i
COc1cc(NCc2ccc3nc(N)nc(N)c3c2C)cc(OC)c1OC,/,/,-46*,32µM*,37µM*,
CCN(CCCCO)c1nc(C)nc2c1c(C)c(C)n2-c1c(C)cc(C)cc1C,/,/,4,-15%,/,
O=C(COc1cc(F)ccc1[N+](=O)[O-])NCCN1C(=O)CSC1=O,-9%,1,/,/,/,
O=C(O)CCC(=O)Nc1sc2c(c1C(=O)Nc1ccccc1)CCCCC2,6%,2,0,13µM*,15µM*,
CC(C)[C@H](NC(=O)OC(C)(C)C)c1nnc(S(=O)(=O)Cc2c(F)cccc2Cl)o1,-5%,4,-3,14µM*,30µM*,Sfp gel assay=?
CC(C)=CCC/C(C)=C/CNC(=O)C[C@H]1C[C@H](C(=O)N(C(C)C)C(C)C)[C@@]2(C)c3[nH]c4cc(CCC(=O)N(C)C)ccc4c3CCN2C1=O,?,18,/,/,/,
O=C1NC(=O)N2CCSC2(Cc2ccccc2)N1 (configuration not stated),/,-15,/,/,/,
COc1ccc(-c2nnc3n2N=C(c2ccc(OC)cc2OC)CS3)cc1,/,/,0,9%,/,
CN(C)c1ccc(-c2nc3cnccn3c2Nc2ccc3c(c2)OCCO3)cc1,?,30,-3,-16%,/,
CO[C@@H]1[C@@H](OC2OC(C)C(OC3CC(C)(O)C(OC(=O)CC(C)C)C(C)O3)C(N(C)C)C2O)[C@@H](CC=O)C[C@@H](C)C(=O)/C=C\C2O[C@H]2C[C@@H](C)OC(=O)C[C@H]1OC(C)=O (some centres not stated),/,/,/,6%,/,
COc1ccc(-c2csc(Nc3ccc(C)cn3)n2)cc1,4%,-12,0,6.3µM*,59µM*,Sfp gel assay=i
COC(=O)c1ccc(-c2noc(CN(C)CCC3CCCCO3)n2)cc1 (configuration not stated),?,0,-55*,0.71µM*,8%,Sfp gel assay=i
COc1ccccc1NC(=O)c1c(NC(=O)CCC(=O)O)sc2c1CCCCC2,10%,-25,-1,10µM*,21µM*,
CCc1c(C)nc2cc(-c3cc(OC)cc(OC)c3)nn2c1N1CCCC1,?,8,-8,16µM*,47µM*,
CCCOc1ccc(Cl)cc1/C=C1/C(=O)ON=C1C,?,12,-1,?,/,
CCOC(=O)c1c(NC(=O)c2ccc(Cl)s2)sc(C)c1C,-3%,-17,1,13%,/,
N#C/C(=C/c1ccc(N2CCCCCC2)o1)c1cccc(F)c1,?,-13,-48*,0.56µM*,21µM*,Sfp gel assay=?

# From PubChem
